An excerpt weighted towards active compounds, which were near 1.6% of everything screened.
gsp antag = qHTS for Antagonists of gsp, the Etiologic Mutation Responsible for Fibrous Dysplasia/McCune-Albright Syndrome: qHTS; gsp-mutant cells, cAMP HTRF, 30 min; AID 624288, 2012; actives 0.4% (n = 340,000); Potency, µM (titrated, usually from 76.9 µM), for the others: at the top dose activity change, negative = inhibition, actives largely listed as inhibitors; calls by dose curve; cell line not stated here;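 also: intracellular cAMP measured with PDE inhibitor Ro 20-1724 present during compound exposure; potency is read from the fitted curve at half-maximal effect; % is scaled to controls: 0 for no effect and ±100 for the full control effect; nearly all actives have a fitted effect of over 65% in size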
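Measurement of cellular cAMP by homogeneous time-resolved fluorescence following a 30 min compound exposure at 37C. The PDE inhibitor […] was present throughout; the assay buffer was DPBS with 0.05% BSA and 0.005% Tween 20.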
gsp agonist = qHTS for Agonist of gsp, the Etiologic Mutation Responsible for Fibrous Dysplasia/McCune-Albright Syndrome: qHTS; Potency, µM (titrated, usually from 76.9 µM), without a hit: top-dose activation (cAMP increase), actives largely listed as activators; actives 0.13% (n = 340,000); gsp mutant cells, cAMP HTRF, 30 min; active = well fitted activation curve with a large enough effect; inconclusive = small, poorly fitted or top-dose-only effect, or another doubt; inactive = no such curve, though single readings can be large or run the other way; cell line not stated here;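 also: phosphodiesterase inhibitor Ro 20-1724 added with compounds to block cAMP breakdown; potency is read from the fitted curve at half-maximal effect; nearly all actives have a fitted effect of over 60% in size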
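Cells stably selected in G418 were plated at 2000/well, grown 16-24 hr, then given compounds in DMSO with the PDE inhibitor […] (300 uM solution added) for 30 min at 37C; cAMP was read by HTRF.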
hERG WT inh = qHTS for Inhibitors of KCHN2 3.1: Wildtype qHTS. Voltage-gated inwardly rectifying potassium channel KCNH2 (Homo sapiens), Q12809. U2OS, BacMam KCNH2, thallium flux FluxOr; stronger effect = lower value. activity change, % at 1.84 µM. actives 0.37% (n = 340,000);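 active = maximum activity change below -70%; inconclusive = maximum activity change between -70% and -50%; inactive = maximum activity change above -50%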; also: % is scaled to controls: 0 for no effect and ±100 for the full control effect
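U2OS cells transduced with wild-type KCNH2 virus are loaded with FluxOr dye for 45 min, and thallium flux is measured in kinetic reads before and after stimulation buffer. Rate constants are normalized to DMSO controls.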
pAkt inh = HTS Assay for Inhibitors of Akt Phophorylation: Primary Screen; actives 0.32% (n = 360,000); AID 651550, 2012; Neuro2A IGF-stimulated pAkt S473 HTRF, 20 min; stronger effect = lower value; activity change, % for hits at 50 µM; in the data active = activity change below about -80%; inconclusive = mostly about -51% to -80%; also: % is scaled to controls: 0 for no effect and ±100 for the full control effect
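Single-point screen (50 µM final compound) in Neuro2A cells stimulated 20 min with 6 nM IGF at 37 deg C. After lysis, Ser473-phosphorylated Akt read by HTRF (ex 330 nm, em 615/665 nm) as the 665/615 ratio.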
KCNH2 3.1 block = qHTS for Inhibitors of KCHN2 3.1: Mutant qHTS. Potassium voltage-gated channel subfamily H member 2, brain isoform KCNH2 3.1 (human). U2OS KCNH2 3.1, thallium flux FluxOr; stronger effect = lower value. activity change, % (tested at about 1.8 µM). actives 0.95% (n = 340,000);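 active = maximum activity change below -70%; inconclusive = maximum activity change from -70% to -50%; inactive = maximum activity change above -50%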;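 also: thallium influx rate constant from kinetic fluorescence after stimulation buffer; % is scaled to controls: 0 for no effect and ±100 for the full control effect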
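Thallium flux via FluxOr fluorescence (Red40 quencher, 45 min loading) in U2OS cells virally expressing the KCNH2 3.1 isoform (1.77 x 10^8 /mL virus, overnight at 37 C). Rate constants from 2-min kinetic reads post-stimulation, normalised to positive and negative controls.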
Glioma ERSR ind = qHTS for Inducers of the Endoplasmic Reticulum Stress Response (ERSR) in Human Glioma: qHTS; AID 602332, 2012; Potency, µM, without a hit: at the top dose activation, actives largely listed as activators; actives 0.02% (n = 420,000); U87-MG GRP78 promoter luciferase reporter, 16 h; active = well fitted activation curve with a large enough effect; inconclusive = small, poorly fitted or top-dose-only effect; inactive = no such curve, though single readings can be large or run the other way; also: potency is read from the fitted curve at half-maximal effect; series mostly up to about 76 µM; % of control where 0% means no effect; nearly all actives have a fitted effect of over 35% in size
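Stably transfected U87-MG glioma cells carrying a GRP78-based luciferase sensor; 16 h compound incubation. Luminescence end-point read 10 min after Bright-Glo addition at room temperature.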
The depositor's hits bear a star; [ ] = dose if it differs, or a comment.

What do the screens show for `CCOc1ccc(NC(=O)C2CSC(c3ccncc3)=N2)cc1` (stereo not given)?
gsp antag: -6%; gsp agonist: 33%; hERG WT inh: -120*; pAkt inh: inactive; KCNH2 3.1 block: -173*; Glioma ERSR ind: 0%

What do the screens show for `COCc1ccc(CN2CCC(C(=O)Nc3cccc(-c4cscn4)c3)CC2)o1`?
gsp antag: 13%; gsp agonist: -1%; hERG WT inh: 7; pAkt inh: inactive; KCNH2 3.1 block: -2; Glioma ERSR ind: -3%

Results for Cn1nnnc1SCSc1nnnn1C ?
gsp antag: 0%; gsp agonist: 17%; hERG WT inh: 2; pAkt inh: inactive; KCNH2 3.1 block: 1; Glioma ERSR ind: -5%

Results for Cn1nnnc1SCc1ccc(F)cc1 ?
gsp antag: 3%; gsp agonist: -1%; hERG WT inh: -26; pAkt inh: inactive; KCNH2 3.1 block: -5; Glioma ERSR ind: -1%

Results for Cc1ccc(NCCC(=O)c2cccs2)cc1Cl ?
gsp antag: -7%; gsp agonist: -42%; hERG WT inh: -3; pAkt inh: inactive; KCNH2 3.1 block: -37; Glioma ERSR ind: 8%

How did CN(Cc1ccccc1O)CC1CCCN(CCc2ccc(Cl)cc2)C1 (stereo not given) do in these assays?
gsp antag: 7%; gsp agonist: 5%; hERG WT inh: 1; pAkt inh: inactive; KCNH2 3.1 block: -86*; Glioma ERSR ind: -4%

What do the screens show for `Cc1cnc(C)c(N2CCN(Cc3cn(C)nc3-c3cccc(Cl)c3)CC2)n1`?
gsp antag: -5%; gsp agonist: inconclusive; hERG WT inh: 22; pAkt inh: inactive; KCNH2 3.1 block: -115*; Glioma ERSR ind: -6%

Results for CN(CC(=O)Nc1nc2ccccc2s1)S(=O)(=O)c1ccc(Br)cc1 ?
gsp antag: 40µM*; gsp agonist: -10%; hERG WT inh: 21; pAkt inh: inactive; KCNH2 3.1 block: 10; Glioma ERSR ind: 1%

Results for Cc1cccc(NC(=O)c2cc3c(=O)n4ccccc4nc3n(CC(C)C)c2=N)c1 ?
gsp antag: 10%; gsp agonist: -38%; hERG WT inh: -118*; pAkt inh: inactive; KCNH2 3.1 block: -98*; Glioma ERSR ind: -3%

What do the screens show for `COCc1c(C(=O)N2CCN(C(C)C)CC2)cnn1-c1nccc(-c2cc(C)sc2C)n1`?
Glioma ERSR ind: -3%

How did O=C1CCC(C(=O)N2CCCC(N3CCN(c4cccc(C(F)(F)F)c4)CC3)C2)=NN1 (stereo not given) do in these assays?
gsp antag: 5%; gsp agonist: 4.5µM*; hERG WT inh: 2; pAkt inh: inactive; KCNH2 3.1 block: 4; Glioma ERSR ind: -4%

How did O=C(OCc1ccccc1)N1CCN(/[N+]([O-])=N/Oc2ccc([N+](=O)[O-])cc2[N+](=O)[O-])CC1 do in these assays?
Glioma ERSR ind: -11%

What do the screens show for `NS(=O)(=O)c1nn2cc(-c3ccccc3)nc2s1`?
Glioma ERSR ind: -5%

Results for Cc1sc2nc(COC(=O)c3cccc(S(=O)(=O)N(C)c4ccccc4)c3)[nH]c(=O)c2c1C ?
gsp antag: -1%; gsp agonist: 1%[15.4 µM]; hERG WT inh: -3; pAkt inh: inactive; KCNH2 3.1 block: 33; Glioma ERSR ind: -3%

Results for COc1cc(OC)c(/C=C/c2ccccn2)c(OC)c1 ?
Glioma ERSR ind: -4%

Results for COc1ccc(NC(=O)CN2CCN(CC(=O)Nc3ccc(F)cc3)CC2)cc1Cl ?
gsp antag: -2%; gsp agonist: inconclusive; hERG WT inh: 2; pAkt inh: inactive; KCNH2 3.1 block: -91*; Glioma ERSR ind: -3%

How did CCC(C)(C)n1nnnc1C(c1ccc(OC)c(OC)c1)N1CCN(c2ccccc2)CC1 (stereo not given) do in these assays?
gsp antag: -10%; gsp agonist: -10%; hERG WT inh: 1; pAkt inh: -105%*; KCNH2 3.1 block: -1; Glioma ERSR ind: -5%

What do the screens show for `C=CCN1CC[C@@H](O)C(=C)S1(=O)=O`?
Glioma ERSR ind: -1%

What do the screens show for `CCOc1ccc(/C=N/NC(=O)c2ccc(Cn3cc([N+](=O)[O-])cn3)o2)cc1`?
gsp antag: -9%; gsp agonist: -63%; hERG WT inh: 10; pAkt inh: inactive; KCNH2 3.1 block: -8; Glioma ERSR ind: 3%

How did Cc1ccc(C(=O)N/C(=C/c2cccs2)C(=O)NCCCn2ccnc2)cc1 do in these assays?
gsp antag: -6%; gsp agonist: -1%; hERG WT inh: -209*; pAkt inh: inactive; KCNH2 3.1 block: -82*; Glioma ERSR ind: -6%

How did CC/C(=C\c1ccc(C(=O)OC)cc1)c1cc(OC)cc2oc3ccccc3c12 do in these assays?
Glioma ERSR ind: -1%

What do the screens show for `N#C/C(N=Nc1ccccc1O)=N\Nc1ccccc1O`?
gsp antag: 35µM*; hERG WT inh: 0; pAkt inh: inactive; KCNH2 3.1 block: 34; Glioma ERSR ind: -6%

What do the screens show for `Cn1c(SCC(=O)Nc2ccc(NC(=O)c3ccccc3F)cc2)nnc1-c1ccncc1`?
gsp antag: 50µM*; gsp agonist: 6%[15.4 µM]; hERG WT inh: -10; pAkt inh: inactive; KCNH2 3.1 block: -1; Glioma ERSR ind: 5%

Results for NC(=O)c1ccccc1N/C=C1\CCCCC1=O ?
gsp antag: 50µM*; gsp agonist: 21%; pAkt inh: inactive; KCNH2 3.1 block: 11; Glioma ERSR ind: -2%

How did Cc1cccc(C(=O)N2CCOc3ccc(CN(C)Cc4cc(C5CC5)n[nH]4)cc3C2)n1 do in these assays?
Glioma ERSR ind: -5%

What do the screens show for `CC(=O)Oc1c(C)cc(Cl)cc1C(=O)Nc1ccc([N+](=O)[O-])cc1Cl`?
gsp antag: 3.5µM*; gsp agonist: -26%; hERG WT inh: -14; pAkt inh: inactive; KCNH2 3.1 block: 16; Glioma ERSR ind: -1%
